This is an account of results in PubChem BioAssay.

Assay [1] is described as follows: stimulators of insulin release from INS-1E, primary screen, cell-based, 5 mM glucose, NPC library (AID 1117329;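 active = compound raises insulin release from rat beta cells at 5 mM glucose, no numeric limit stated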; also: reference of the scale not given here). To be noted: rat INS-1E insulin secretion, at 10 µM, stronger effect = higher value.
Assay [2] can be described thus: growth inhibition of GSK3B-pretreated HCT116 cells – cell-based, CellTiter-Glo, 0.2 to 20 µM (AID 1117336). The following applies: HCT116 viability after GSK3B inhibitor, at 20 µM, stronger effect = higher value. (In general: Cellular ATP, detected with luciferase, serves as a proxy for viable cell number.)
The nature of assay [3]: inhibition of endothelial tube formation, primary screen, imaging, VEGF stimulated, CD31 staining, tube area, NPC library (AID 1117340;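 active = compound that reduces growth-factor-driven endothelial tube area in a mixed cell culture, no cutoff stated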). The following applies: VEGF-stimulated ADSC/ECFC co-culture, at 10 µM, stronger effect = higher value.
Assay [4] can be described thus: GLP1 release stimulators, primary, NCI-H716, NPC library (AID 1117341;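 active = compound raises GLP1 secretion from the human gut endocrine cells, with no numeric limit stated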; also: reference of the scale not given here). To be noted: NCI-H716 cells, at 10 µM, stronger effect = higher value.
A short description of assay [5]: HCT116 colon cancer cell growth inhibition, primary screen, CellTiter-Glo luminescence, NPC library (AID 1117342;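 active = compounds that lower survival of HCT116 colon cancer cells in the luminescence readout, no numeric limit stated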). To be noted: at 20 µM (top of the series).
Assay [6] is described as follows: reduced SW480 viability measured with CellTiter-Glo, NPC library, primary (AID 1117343;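 active = compounds that lower viability of the colon cancer cells in the luminescence readout, with no numeric limit stated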). The following applies: CellTiter-Glo luminescence; at 20 µM (top of the series).
The nature of assay [7]: NPC library primary testing for decreased DLD-1 cell viability via CellTiter-Glo (AID 1117346;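 active = compounds that lower survival of DLD-1 colon cancer cells in the luminescence readout, no cutoff given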). To be noted: DLD-1 viability, CellTiter-Glo luminescence; at 20 µM (top of the series).

Values without a mark were called inactive. Active and inactive are the calls of the source.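 The calls were made as follows, unless noted: active = compounds lowering colon cancer cell viability after pretreatment blocking the GSK3B kinase; inactive = the rest.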

Regarding `CC(=O)O[C@H]1C[C@@H]2CC[C@@H]3[C@H](CC[C@@]4(C)[C@H]3C[C@H]([N+]3(C)CCCCC3)[C@@H]4OC(C)=O)[C@@]2(C)C[C@@H]1N1CCCCC1`, in assay [1], the insulin secretion stimulation is 0.6%. In addition, the viability decrease in assay [2] is -4.1%. In addition, the tube area decrease in assay [3] was 4.6%. Also, the GLP1 secretion stimulation in assay [4] is 13.2%. Besides, in assay [5], the inhibition of viability was 3.2%. Besides, the results for the viability decrease (inhibition) in assay [6] and in assay [7] were -6.9% and -7.1%, respectively.
`CN(C)CC[C@@H](c1ccc(Cl)cc1)c1ccccn1`: the insulin secretion stimulation in assay [1] was 81.7% (active). Besides, the viability decrease in assay [2] is -5.1%. Also, the tube area decrease in assay [3] was -4%. For the same molecule, in assay [4], the GLP1 secretion stimulation is 5.7%. For the same molecule, the inhibition of viability in assay [5] is 28.8%. Besides, the values for the viability decrease (inhibition) in assay [6] and in assay [7] were 35.9% and -3.4%, respectively.
As for `Brc1c(NC2=NCCN2)ccc2nccnc12`, the insulin secretion stimulation in assay [1] is 0.4%. Also, the viability decrease in assay [2] is 27%. In assay [3], the tube area decrease was -5.2%. In assay [4], the GLP1 secretion stimulation is -3.1%. The inhibition of viability in assay [5] is 15.1%. The viability decrease (inhibition) in assay [6] was 7.7%; in assay [7] it was -3.7%.
Turning to `C[C@]12C[C@H](O)[C@H]3[C@@H](CCC4=CC(=O)CC[C@@]43C)[C@@H]1CC[C@@H]2C(=O)CO`, the insulin secretion stimulation in assay [1] was 1.6%. Also, the viability decrease in assay [2] was -24.9%. In assay [3], the tube area decrease is 9.5%. The GLP1 secretion stimulation in assay [4] was 0.3%. For the same molecule, the inhibition of viability in assay [5] was -2.93%. Further, the figures for the viability decrease (inhibition) in assay [6] and in assay [7] were 37.4% and 8.6%, respectively.
For the molecule `Cc1nc2ccc(CN(C)c3ccc(C(=O)N[C@@H](CCC(=O)O)C(=O)O)s3)cc2c(=O)[nH]1`, in assay [1], the insulin secretion stimulation was -5.7%. Further, the viability decrease in assay [2] is 83.7% (active). Moreover, the tube area decrease in assay [3] is 62.5% (active). Besides, in assay [4], the GLP1 secretion stimulation was 1%. Further, the inhibition of viability in assay [5] is 78.2% (active). Besides, the viability decrease (inhibition) in assay [6] is 117% (active); in assay [7], 56.2% (active).
On to `Cc1nc(-c2ccc(OCC(C)C)c(C#N)c2)sc1C(=O)O`, for which the insulin secretion stimulation in assay [1] is 3.8%. Moreover, the viability decrease in assay [2] was 25.8%. The tube area decrease in assay [3] was -47.3%. Also, the GLP1 secretion stimulation in assay [4] is 4.1%. Further, the inhibition of viability in assay [5] was 25.4%. The viability decrease (inhibition) in assay [6] is 57.5% (active); in assay [7] it was 28.7%.
With `C#C[C@]1(O)CC[C@H]2[C@@H]3CCc4cc(OC)ccc4[C@H]3CC[C@@]21C`, the insulin secretion stimulation in assay [1] was 0.5%. The viability decrease in assay [2] was 1.9%. In assay [3], the tube area decrease is 10.3%. Besides, in assay [4], the GLP1 secretion stimulation is 16.1%. The inhibition of viability in assay [5] was 45%. In addition, the values for the viability decrease (inhibition) in assay [6] and in assay [7] were 110% (active) and 26.6%, respectively.
Turning to `Cc1nccn1CC1CCc2c(c3ccccc3n2C)C1=O` (stereo unspecified), the insulin secretion stimulation in assay [1] is -1.6%. Besides, the viability decrease in assay [2] is -7%. Further, the tube area decrease in assay [3] was 1.5%. For the same molecule, the GLP1 secretion stimulation in assay [4] was -1.9%. For the same molecule, the inhibition of viability in assay [5] is 24.8%. Besides, the viability decrease (inhibition) in assay [6] was -3.2%; in assay [7] it was -8%.
Take `Cc1[nH]cnc1CN1CCc2c(c3ccccc3n2C)C1=O`: in assay [1], the insulin secretion stimulation is 0.5%. The viability decrease in assay [2] was 10.2%. Moreover, the tube area decrease in assay [3] was 19.5%. In addition, in assay [4], the GLP1 secretion stimulation is 5.1%. Further, in assay [5], the inhibition of viability was -1.8%. For the same molecule, the viability decrease (inhibition) in assay [6] is 42.2%; in assay [7], 23.8%.
With `Oc1ccc(C2CNCCc3c2cc(O)c(O)c3Cl)cc1` (stereo unspecified), in assay [1], the insulin secretion stimulation was 5.4%. The viability decrease in assay [2] is 66.2% (active). Besides, the tube area decrease in assay [3] was 42.2% (active). Besides, the GLP1 secretion stimulation in assay [4] is 1%. Moreover, the inhibition of viability in assay [5] is 50.2% (active). The viability decrease (inhibition) in assay [6] was 50.9% (active); in assay [7], 29.6%.
Turning to `CC(=O)Nc1ccc(CC(=O)O)cc1`, the insulin secretion stimulation in assay [1] is -2.2%. The viability decrease in assay [2] is -4.5%. Also, in assay [3], the tube area decrease was 12.1%. Also, the GLP1 secretion stimulation in assay [4] was 0.9%. In assay [5], the inhibition of viability is -11%. For the same molecule, the viability decrease (inhibition) in assay [6] was 16.5%; in assay [7] it was -2.4%.
`NCC1CCC(C(=O)Oc2ccc(CCC(=O)O)cc2)CC1` (stereo unspecified): the insulin secretion stimulation in assay [1] is -2.1% (active). The viability decrease in assay [2] was 1.9%. In addition, the tube area decrease in assay [3] is 4.4%. For the same molecule, the GLP1 secretion stimulation in assay [4] is 1.4%. Also, the inhibition of viability in assay [5] is -7.95%. Further, the viability decrease (inhibition) in assay [6] was 17.7%; in assay [7], 3.17%.
Consider `COC(=O)C1=C(C)NC(C)=C(C(=O)OCC(C)C)C1c1ccccc1[N+](=O)[O-]` (stereo unspecified), for which the insulin secretion stimulation in assay [1] was 1.25%. For the same molecule, the viability decrease in assay [2] was 102% (active). The tube area decrease in assay [3] is 15.6%. In addition, the GLP1 secretion stimulation in assay [4] was 1.3%. The inhibition of viability in assay [5] was 97.8% (active). Further, the viability decrease (inhibition) in assay [6] was 122% (active); in assay [7] it was 86.2% (active).
`COc1ccccc1N1CCN(CC(O)COc2cccc3ccccc23)CC1` (stereo unspecified): the insulin secretion stimulation in assay [1] was 0.4%. For the same molecule, in assay [2], the viability decrease is 0.8%. The tube area decrease in assay [3] is 35.4%. The GLP1 secretion stimulation in assay [4] is 10%. Also, in assay [5], the inhibition of viability was 64.7% (active). In addition, the viability decrease (inhibition) in assay [6] was 92.1% (active); in assay [7], 59.3% (active).
In the case of `Cn1nnc2c(C(N)=O)ncn2c1=O`, the insulin secretion stimulation in assay [1] is 6.3%. Moreover, the viability decrease in assay [2] was -10.2%. Also, the tube area decrease in assay [3] is 26.7%. In assay [4], the GLP1 secretion stimulation is -2.4%. Further, in assay [5], the inhibition of viability was 1.9%. Also, the viability decrease (inhibition) was -3.8% in assay [6] and -1.4% in assay [7].
Regarding `COc1cc2nc(N3CCN(C(=O)C4COc5ccccc5O4)CC3)nc(N)c2cc1OC` (stereo unspecified), the insulin secretion stimulation in assay [1] is -0.7%. In addition, the viability decrease in assay [2] is 100% (active). In addition, the tube area decrease in assay [3] was 85.3% (active). Further, the GLP1 secretion stimulation in assay [4] was 25.7% (active). In addition, the inhibition of viability in assay [5] is 101% (active). Further, the viability decrease (inhibition) in assay [6] was 142% (active); in assay [7], 103% (active).
Take `CN(C)c1ccc2nc3ccc(=[N+](C)C)cc-3sc2c1`: the insulin secretion stimulation in assay [1] was -1.1%. Besides, the viability decrease in assay [2] is 98.6% (active). Moreover, in assay [3], the tube area decrease was 103% (active). Moreover, the GLP1 secretion stimulation in assay [4] is 280% (active). Also, the inhibition of viability in assay [5] is 97.8% (active). Besides, the viability decrease (inhibition) was 65.3% (active) in assay [6] and 44.2% in assay [7].
Take `CCCCCN(C)CCC(O)(P(=O)(O)O)P(=O)(O)O`: in assay [1], the insulin secretion stimulation was 7.6%. For the same molecule, in assay [2], the viability decrease is 1.9%. The tube area decrease in assay [3] was -11.9%. In addition, the GLP1 secretion stimulation in assay [4] is -0.5%. Moreover, the inhibition of viability in assay [5] is 9%. The viability decrease (inhibition) is 17.5% in assay [6] and 15.6% in assay [7].
